The list is not random: actives were taken first. Their share in the collection is about 2.4%.
D2 ag-1 = Beta-Arrestin HTS for Positive Allosteric Modulators of the Human D2 Dopamine Receptor: Agonists; D(2) dopamine receptor (Homo sapiens), P14416; DiscoveRx PathHunter D2 beta-arrestin, luminescence, 90 min; 100% = 57 uM dopamine signal; activation, % (concentration not given with the values); 360,000 compounds, 0.084% hits; in the data active = activation above about 40%; inconclusive = between about 15% and that limit
Target sequence (P14416 whole entry, looked up): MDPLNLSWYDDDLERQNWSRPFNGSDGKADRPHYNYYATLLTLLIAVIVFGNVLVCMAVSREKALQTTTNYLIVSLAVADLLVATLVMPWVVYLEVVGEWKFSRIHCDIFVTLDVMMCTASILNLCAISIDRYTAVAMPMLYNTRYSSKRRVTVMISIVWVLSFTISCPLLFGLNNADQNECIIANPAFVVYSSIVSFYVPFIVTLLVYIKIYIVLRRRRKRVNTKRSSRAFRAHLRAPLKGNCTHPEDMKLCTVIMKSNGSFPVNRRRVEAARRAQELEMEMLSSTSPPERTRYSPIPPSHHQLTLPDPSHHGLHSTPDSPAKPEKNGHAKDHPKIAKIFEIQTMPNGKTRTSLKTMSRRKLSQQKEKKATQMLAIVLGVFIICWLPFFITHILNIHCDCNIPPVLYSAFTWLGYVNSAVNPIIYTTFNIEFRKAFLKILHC
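Agonist mode: compounds alone added to overnight-plated D2 PathHunter cells for 90 min at 37 C, with 57 uM final dopamine (EC100) defining full response. Beta-arrestin recruitment detected by chemiluminescent reagent, read after 1 h at ambient temperature.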
D2 ag-2 = HTS Assay for Allosteric Agonists of the Human D2 Dopamine Receptor: Primary Screen for Agonists; D(2) dopamine receptor (Homo sapiens), P14416; HEK293 T-REx D2 cells, calcium flux agonist mode; 340,000 compounds, 0.53% hits; activation, % at 2 µM;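 active = activation over 3 SD above normal in the single-dose calcium agonist read, cut at about 30% in these data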; also: 0% is about no effect
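Calcium-flux readout, 1 cycle/sec over 180 s following compound pin transfer, in inducible HEK293 Trex D2 cells (force-coupled); dopamine controls included. Positive calcium responses during this window marked compounds as potential agonists.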
D2 antag = HTS Assay for Allosteric Antagonists of the Human D2 Dopamine Receptor: Primary Screen for Antagonists; D(2) dopamine receptor (Homo sapiens), P14416; HEK293 TREx D2 cells, calcium flux, dopamine EC80; inhibition, % at 10 µM; 340,000 compounds, 2% hits; AID 485344, 2010; in the data active = inhibition above about 30%; inactive = below that, where a call was filed; also: 0% is about no effect
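Tetracycline-induced HEK293 T-REx cells expressing D2 force-coupled to calcium signalling were dye-loaded, exposed to compound for 180 s, then challenged with an EC80 of dopamine; calcium flux was followed kinetically for a further 180 s.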
D2 PAM-1 = HTS Assay for Positive Allosteric Modulators of the Human D2 Dopamine Receptor: Primary Screen for Potentiators. HEK293 T-REx D2, calcium flux, EC20 dopamine potentiation. potentiation, % at 10 µM. 340,000 compounds, 0.34% hits. AID 485347, 2010;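 active = potentiation over 3 SD above the plate norm, cut at about 30% in these data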; also: 0% is about no effect
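Calcium flux readout, no-wash dye, 1 read/s. Inducible HEK293 Trex D2 line, overnight 30 C. Compound alone 180 s (agonist flags), then EC20 dopamine, another 180 s to score potentiation.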
D2 PAM-2 = Beta-Arrestin HTS for Positive Allosteric Modulators of the Human D2 Dopamine Receptor: Potentiators. D(2) dopamine receptor (Homo sapiens), P14416. DiscoveRx D2 beta-arrestin cells, luminescence, 90 min; 100% = 57 uM dopamine signal. potentiation, % (test concentration not listed). 360,000 compounds, 0.23% hits; in the data active = potentiation above about 50%; inconclusive = mostly about 30% to 49%
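D2 cells co-treated with compound plus 50 nM dopamine (EC20) for 90 min at 37 deg C to detect potentiation. Beta-arrestin recruitment was read as enzyme-fragment luminescence after 1 h at ambient temperature. Full response was set by 57 uM dopamine.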
The depositor's hits bear a star; ? = inconclusive; nt = no result given.

SMILES | D2 ag-1 | D2 ag-2 | D2 antag | D2 PAM-1 | D2 PAM-2
COc1ccc(/C=C/c2nc3ccccc3c(=O)n2-c2ccc(C)cc2)cc1O | nt | 0.1 | nt | nt | nt
CCN(CC)P(=O)(c1n(CC)cc[n+]1CC)N(CC)CC | -3.9 | -0.2 | -16.7 | 31.5* | -1.3
Cc1cc(O)c(CN2CC=C(c3ccccc3)CC2)cc1C(C)C | -3.4 | 0.5 | 74.6* | -25.7 | -16.2
c1ccc(CN2CCc3nc4ccccc4cc3C2)cc1 | 95.1* | 78.0* | 76.4* | -27.7 | 26.9
COc1ccc2ccc(O)c(CN3CC=C(c4ccccc4)CC3)c2c1 | -1.8 | 17.2 | 18.6 | -17.2 | -4.0
CCCCOc1ccc(CCN)cc1Cl | -5.7 | 2.9 | 41.8* | 3.1 | -20.3
CC[C@H]1C2C[C@H]3[C@@H]4N(C)c5ccccc5C45C[C@H](C2[C@H]5O)N3[C@@H]1O (stereo partly drawn) | -2.0 | 0.6 | 35.8* | -9.6 | -25.7
CSc1ccc(C(=O)C2CCCN(CCCn3cccn3)C2)cc1 (stereo not drawn) | -3.1 | -0.3 | 35.9* | -15.2 | -10.7
O=C(c1ccc2c(=O)n(Cc3ccc4c(c3)OCO4)c(=S)[nH]c2c1)N1CCC2(CC1)OCCO2 | -0.8 | 0.1 | 43.9* | 6.4 | -10.1
CCn1ccnc1CN1CCCC(C(=O)c2ccc(SC)cc2)C1 (stereo not drawn) | -7.7 | 0.1 | -16.5 | 17.7 | -18.3
N#CC(C#N)=Cc1ccc(O)c(O)c1 | -3.7 | 0.9 | -22.1 | 8.9 | -4.9
CCC1C2Cn3c(nc4ccccc43)C1N(C)O2 (stereo not drawn) | -1.8 | -0.1 | 10.5 | 33.9* | 0.7
CN1CN(c2ccccc2)C2(CCN(CCCSc3ccccc3NC(=O)/C=C/c3ccccc3)CC2)C1=O | -0.6 | nt | nt | nt | -29.1
O=Cc1c(C(=O)O)n(Cc2ccc(Cl)cc2)c2ccccc12 | -0.5 | 30.5* | 4.6 | -6.6 | -11.2
O=C(NC(Oc1ccccc1)C(Cl)(Cl)Cl)c1ccccc1 (stereo not drawn) | -1.5 | -0.6 | 15.8 | -4.2 | -3.7
CCN1C(=O)CC(c2cccnc2)=Nc2ccccc21 | 1.4 | 1.5 | 31.4* | 2.7 | -10.0
O=C(COc1cccc(Cl)c1)N1CCN(CCc2ccncc2)CC1 | nt | -0.8 | nt | -5.9 | nt
COC(=O)c1ccc(NC(=O)c2cccn(Cc3ccccc3C)c2=O)cc1 | nt | 0.8 | nt | -6.2 | nt
O=C(NCc1ccc(C(=O)N2CCC3(CC2)OCCO3)cc1)c1ccc2c(c1)OCO2 | -2.4 | 0.1 | -22.3 | 5.0 | -7.0
COc1cc(C)cc(CN2CC=C(c3ccccc3)CC2)c1O | 8.1 | -7.9 | 87.9* | -30.2 | -21.0
CC(=O)c1ccc(OC(NC(=O)c2ccco2)C(Cl)(Cl)Cl)cc1 (stereo not drawn) | -0.7 | -0.6 | 5.8 | 32.0* | -0.7
CCCCc1ccc(NC(=O)c2cccn(Cc3ccc(Cl)cc3)c2=O)cc1 | nt | nt | nt | -3.5 | nt
O=C1N(c2nncs2)CCN1[N+](=O)[O-] | 3.9 | 0.3 | -4.0 | 11.5 | 68.8*
COC(=O)C1=C(c2ccc(OCc3ccccc3)cc2)C[C@@H]2CC[C@H]1N2C(=O)NCc1ccc(F)cc1 | -8.8 | nt | nt | nt | -6.3
Cc1cccc(-n2c(/C=C/c3c[nH]c4ccccc34)nc3ccccc3c2=O)c1 | nt | nt | nt | 4.3 | nt
SMILES | D2 ag-1 | D2 ag-2 | D2 antag | D2 PAM-1 | D2 PAM-2
Fc1cccc(CNCCc2c[nH]c3ccccc23)c1 | -1.0 | 12.9 | 2.8 | -17.4 | -59.1
Cc1ccc(C)c(CN2C(=O)c3ccccc3Sc3ccc(C(=O)N4CCC5(CC4)OCCO5)cc32)c1 | nt | 0.6 | nt | 5.9 | nt
c1ccc2c(CN3CCN(C4CCCCC4)CC3)c[nH]c2c1 | -0.6 | -0.2 | -10.1 | -9.7 | -18.5
Nc1c(Br)cc2c3c(cccc13)-c1ccccc1-2 | 7.3 | nt | nt | nt | 59.5*
COc1ccc(CC2c3cc(OC)c(OC)cc3CCN2C)cc1OC (stereo not drawn) | 6.1 | nt | nt | nt | -5.9
O=C1CC(c2cccnc2)=NN1c1ccc(Cl)cc1Cl | -2.3 | -0.1 | 3.5 | 5.6 | -11.6
Cc1ccnc(-n2c(-c3ccccc3)nc3ccccc3c2=O)c1 | -0.4 | -0.4 | 33.0* | 16.4 | -10.5
CC1CN(c2cc([N+](=O)[O-])ccc2Cl)CC(C)N1 (stereo not drawn) | -3.1 | 0.4 | 68.7* | -18.7 | -4.0
Fc1cccc(F)c1CN1CCN(c2ccc(Cl)cc2)CC1 | -1.1 | 0.5 | -11.9 | 1.8 | -13.6
CC(=O)O[C@@]12CO[C@@H]1C[C@H](OC1OCC(O)C(O)C1O)[C@@]1(C)C(=O)[C@H](O)C3=C(C)[C@@H](OC(=O)[C@H](O)[C@@H](NC(=O)c4ccccc4)c4ccccc4)C[C@@](O)([C@@H](OC(=O)c4ccccc4)C12)C3(C)C (stereo partly drawn) | 8.2 | -0.1 | 37.5* | 6.8 | 4.7
CCNc1cc(N2CCNCC2)ccc1[N+](=O)[O-] | nt | -0.1 | 35.3* | -7.7 | nt
c1ccc(-c2cc(-c3ccccc3)[n+](-c3ccccc3)c(-c3ccccc3)c2)cc1 | 14.1 | nt | nt | nt | 22.9
O=C(CCc1nc(C2=CCN(Cc3cccc(Cl)c3)CC2)no1)Nc1ccccc1F | nt | 0.6 | nt | 4.4 | nt
Clc1ccccc1CN1CCN(c2ccccc2Cl)CC1 | 2.6 | 15.3 | -25.0 | -24.9 | -19.2
COc1cc2ccc(=O)oc2c2ccoc12 | 0.0 | -0.4 | -30.6 | 2.3 | -35.5
CC(C)c1ccc(OCC(=O)N2CCN(CCc3ccncc3)CC2)cc1 | nt | 1.5 | nt | 4.2 | nt
CS(=O)(=O)Nc1ccc(Cc2noc(-c3ccc4[nH]cc(CCN)c4c3)n2)cc1 | nt | 9.3 | 40.2* | -5.8 | nt
Cc1nn(CC(C)C)c(Cl)c1C(=O)NC1CCCCC1 | -3.4 | 0.2 | 30.2* | 2.5 | 22.1
Cc1ccc(NC(=O)CN2C(=O)CN=C(c3ccccc3)c3ccccc32)c(C)c1 | nt | 0.4 | nt | -4.7 | nt
OC(CNCCc1c[nH]c2ccccc12)C(F)(F)F (stereo not drawn) | 4.7 | -0.1 | 12.5 | -3.6 | 2.8
Cc1ccccc1-n1c(/C=C/c2ccc(O)cc2)nc2ccccc2c1=O | nt | 1.2 | nt | 5.2 | nt
Nc1ccc2ccc3cccc[n+]3c2c1 | -0.9 | 31.1* | 1.4 | 2.7 | 4.2
OC(CCNCCc1c[nH]c2ccccc12)C(F)(F)Cl (stereo not drawn) | -4.4 | 14.3 | 52.7* | -42.6 | 3.0
O=c1c2ccccc2nc(/C=C\c2ccccc2F)n1-c1ccc(O)cc1 | nt | 0.2 | nt | 15.6 | nt
